Source: PubChem BioAssay (several laboratories)
Shown are actives, neighbours in structure and some others; about 12% of the full set was active somewhere.
Arbovirus inh – arbovirus infection inhibition; arbovirus infection cell-based antiviral screen; inhibition, % at 10 µM; 200,000 compounds, 0.37% hits; AID 1251; in the data active means inhibition above about 30%
CHOP inh – blocks CHOP induction under ER stress | CHO-K1 CHOP-promoter luciferase, tunicamycin-induced, 15-18 h | inhibition, % at 10 µM | 220,000 compounds, 3.8% hits | AID 2732;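 active means compounds that reduced the stress-induced luciferase reporter signal by more than about 70% of percent inhibition, limit read from the data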;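 further: 0% = tunicamycin plus vehicle and 100% = wells without tunicamycin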
Lmaj promast – inhibitors of Leishmania major promastigote growth; Leishmania major promastigotes, resazurin fluorescence viability; inhibition, % at 10 µM; 200,000 compounds, 9% hits; in the data active means inhibition above about 50%;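 further: promastigotes grown with compound for 44 hours at 28 °C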
WT yeast gro inh – growth inhibition of WT yeast, mitochondrial fusion screen; 190,000 compounds, 2.1% hits; inhibition, % at 10 µM; mitochondrial fusion phenotypic screen, WT strain; AID 1362; in the data active means inhibition above about 58%; tested in S. cerevisiae
* hit, by the source's call; x = no result given.

SMILES	Arbovirus inh	CHOP inh	Lmaj promast	WT yeast gro inh
CCn1c(=O)c(C(=O)Nc2ccccn2)c(O)c2ccccc21	18.0	81.4*	11.4	12.6
CCN(CC)CC(=O)Nc1scc2c1c(=O)oc1ccccc12	x	-10.0	x	x
CC(=O)NCC1(O)CCCC(C)C1 (centres undefined)	x	-11.4	x	x
CN(C)CCCN(CCCN(C)C)C(=S)Nc1ccc(S(=O)(=O)N2CCOCC2)cc1	x	-4.5	x	x
Cn1nnc(NCc2cc(Br)ccc2OCc2cccs2)n1	1.3	10.6	89.3*	-11.8
COc1cc(CNc2nc(C)c([N+](=O)[O-])c(C)c2C#N)cc(OC)c1OC	5.6	78.8*	45.0	-4.0
CCc1ccccc1NC(=S)NC1CC2CCC(C1)N2Cc1ccc(F)cc1 (centres undefined)	16.4	-16.3	94.7*	0.2
C=CCOC(=O)C1=C(C)NC(SCC(N)=O)=C(C#N)C1c1ccc(C)cc1 (centres undefined)	x	19.2	x	x
Cc1nc([N+](=O)[O-])cn1Cc1cccc([N+](=O)[O-])c1	-0.9	-12.9	-3.6	-12.4
COc1ccc(CC(=O)Nc2nnc(C(C)(C)C)s2)cc1OC	2.4	2.3	-6.5	2.2
C#CC[N+](C)(C)CCCCCCCCCCCC	-36.6	-5.4	100.4*	78.2*
Cc1ccc(C(=O)N/C(=C/c2ccc(-c3cccc([N+](=O)[O-])c3)o2)C(=O)NC(C)C)cc1	-6.4	8.3	2.2	-4.8
CC(=O)Nc1ccc(Nc2cc(C)nc3c(-c4ccc(Cl)cc4)cnn23)cc1	-1.7	75.5*	79.1*	21.1
CCCCCc1cc(=O)oc2c(C(CCN3CCCCC3)c3ccc4c(c3)OCO4)c(OC)cc(OC)c12 (centres undefined)	x	87.5*	x	x
O=[N+]([O-])c1ccc(Sc2nnnn2-c2ccccc2)nc1	-21.1	-265.5	81.9*	24.6
COc1cc(OC)c(C(=O)CCCN2CCCC2)c(OC)c1	5.7	11.8	3.3	-3.0
Cc1cc(O)c(C(C)C)cc1C1(c2cc(C(C)C)c(O)cc2C)OC(=O)c2ccccc21	x	106.3*	x	x
COC(=O)c1c(NC(=O)Cc2cccs2)sc2c1CCC(C)C2 (centres undefined)	2.3	-4.0	1.1	24.9
COc1ccc(C2C(C(=O)Nc3ccc4c(c3)OCCO4)c3ccccc3C(=O)N2C)cc1 (centres undefined)	-1.6	-13.5	-1.2	-10.2
COC(=O)c1[nH]c2ccccc2c1NC(=O)C(C)N1CC(C)OC(C)C1 (centres undefined)	x	19.6	x	x
COc1ccc(OCC(=O)NNc2c3ccccc3nc3ccccc23)cc1	-7.4	36.2	16.2	63.8*
CC(NC(=O)COC(=O)Cc1ccccc1[N+](=O)[O-])c1ccccc1 (centres undefined)	-4.2	48.9	60.2*	-11.1
CCOC(=O)N1CCC(n2c(SCC(=O)N3CCCC3)nc3ccccc3c2=O)CC1	0.6	-10.7	0.7	6.1
Cc1cc(NC(=O)COC(=O)c2ccco2)no1	1.3	21.3	0.0	-0.6
O=C(CSc1nnc(-c2ccco2)o1)N1c2ccccc2CCc2ccccc21	3.2	60.6	29.4	17.3
SMILES	Arbovirus inh	CHOP inh	Lmaj promast	WT yeast gro inh
Cc1cccc(-c2ncc(CN3CCN(C4CCCC4)C(CCO)C3)cn2)c1 (centres undefined)	-12.6	-2.2	63.6*	-0.1
Cc1ccc(Nc2c(-c3ccccc3)nc3cnccn23)cc1	6.0	-12.5	19.1	-10.4
CCC(C)n1c(SCC(=O)NC(=O)Nc2ccc3c(c2)OCCO3)nc2ccccc2c1=O (centres undefined)	7.9	42.9	85.9*	23.6
COC(=O)C1=C(C)N=C2SC(C#N)=C(N)N2C1c1cc(OC)c(OC)c(OC)c1 (centres undefined)	0.1	3.3	-0.4	-19.0
O=C(COC(=O)C12CC3CC(CC(C3)C1)C2)NC12CC3CC(CC(C3)C1)C2	-6.5	75.7*	6.0	80.4*
Cc1ccc(SCc2cc(=O)[nH]c(N3CCN(Cc4ccccc4)CC3)n2)cc1	0.5	90.3*	4.0	1.2
COc1ccc(-n2c(CN3CCN(Cc4ccccc4)CC3)nc3ccc([N+](=O)[O-])cc3c2=O)c(OC)c1	7.2	28.3	8.8	14.9
CCOC(=O)Cc1csc(NC(=O)C(NC(=O)C2CCCCC2)C(C)C)n1 (centres undefined)	3.1	17.0	7.2	14.5
Cc1cc(OCCn2cc(/C(N)=N/O)c3ccccc32)ccc1Cl	-17.4	-8.0	-7.3	29.9
NC(=S)N/N=C\c1c(OCc2ccccc2Cl)ccc2ccccc12	-5.7	-53.4	63.7*	61.2*
O=C(COc1ccc(Cl)cc1Cl)NCCSc1ccc(Cl)cc1	8.5	-2.9	10.2	26.8
COc1ccc2c(c1)c1nc3ccccc3nc1n2Cc1ccc(OC)c(OC)c1	33.0*	84.7*	0.9	0.7
Cc1cc(NC(=O)CSc2nc3sc(C)c(C)c3c(=O)n2C2CCCC2)no1	-1.8	86.5*	-3.5	-0.8
CC1(C(=O)OCC(=O)c2c[nH]c3ccccc23)CC1(Cl)Cl (centres undefined)	-11.8	36.5	-3.6	67.2*
Cc1ccc(Oc2ncc(CN3CC(C)OC(C)C3)s2)cc1 (centres undefined)	0.5	29.4	52.2*	40.9
O=Cc1c[nH]c2ccc(S(=O)(=O)N3CCOCC3)cc12	-0.2	-10.4	-6.2	3.5
NS(=O)(=O)c1ccc(NCc2ccccc2OCc2ccc(F)cc2)cc1	7.1	42.2	30.6	7.1
COc1cccc(OC)c1OCCCOc1ccc(C)cc1Br	0.3	62.8	37.2	66.8*
CC1CCN(CCCNC(=O)c2ccc3c(=O)n(CCc4ccccc4)c(=O)[nH]c3c2)CC1	-11.3	0.3	97.3*	-3.2
COc1ccccc1N(C)S(=O)(=O)c1ccc(C(=O)NCc2ccc3c(c2)OCO3)cc1	-7.2	40.6	99.3*	-1.3
Cc1ccc2nc(-c3ccc(N)cc3)sc2c1	x	78.1*	x	x
Cc1nc(NC(=O)c2ccccc2)sc1-c1csc(N)n1	-36.3	13.6	15.3	-2.5
COc1cc(-c2nc3ccccn3c2/N=C/c2cc(OC)c(O)cc2Cl)ccc1O	1.1	13.8	10.8	17.8
COCCn1c(-c2ccccc2)nc2c(c(=O)c3ccccc3n2C)c1=O	4.9	9.7	5.8	0.1
CCOC(=O)c1c(-c2ccccc2)csc1NC(=O)CSc1nncs1	-1.8	10.6	12.8	59.1*
SMILES	Arbovirus inh	CHOP inh	Lmaj promast	WT yeast gro inh
CC(=O)N1c2ccc3ccccc3c2C2C=CCC2C1c1ccc(Br)cc1 (centres undefined)	-31.1	57.1	97.3*	46.9
Cc1c(N/C(=N/S(=O)(=O)c2ccccc2)c2ccc(Cl)cc2)c(=O)n(-c2ccccc2)n1C	-9.2	14.3	-3.8	-2.1
O=C(c1cc(-c2ccccn2)nc2c(Cl)cccc12)N1CCN(C(=O)C2CCCO2)CC1 (centres undefined)	0.4	7.2	8.5	-5.2
Cc1nc([N+](=O)[O-])c(Sc2nc3ccc([N+](=O)[O-])cc3[nH]2)n1Cc1ccccc1	-14.2	-28.9	53.7*	0.1
CC1CCCC(NC(=O)CNC(=S)N(Cc2ccccc2)Cc2cccs2)C1C (centres undefined)	-12.4	8.9	45.5	65.0*
COC(=O)c1cc(N2CCN(C)CC2)nc2ccccc12	2.9	-0.4	4.7	0.6
Cc1cnc([N+](=O)[O-])n1CCOC(=O)NC(=O)c1ccc(F)cc1	1.3	-14.9	6.0	4.6
